# Screening data from PubChem.
# DAX1 inh-1 – inhibits human nuclear receptor DAX1 | P51843 | HEK293 Gal4-DAX1 luciferase reporter, luminescence | inhibition, % at 6.75 µM | 340,000 compounds, 0.99% hits | AID 504766;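 active = inhibition above the mean over all tested compounds plus 3 SD, cut at about 4.2% in these data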;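 also: 0% = DAX1-transfected cells with DMSO and 100% = empty-vector control cells with DMSO; inhibition shows as a rise in luminescence from relieved DAX1 repression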
# Target sequence (P51843 207-470 limits assumed): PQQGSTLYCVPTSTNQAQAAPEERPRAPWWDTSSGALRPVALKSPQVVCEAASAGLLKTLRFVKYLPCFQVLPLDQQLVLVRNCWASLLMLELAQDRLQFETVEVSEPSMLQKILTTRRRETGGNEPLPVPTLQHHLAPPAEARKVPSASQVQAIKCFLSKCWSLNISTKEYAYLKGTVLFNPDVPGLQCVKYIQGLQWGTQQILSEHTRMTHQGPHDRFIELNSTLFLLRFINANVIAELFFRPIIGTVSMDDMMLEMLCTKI
# hgDAF-12 ag – hgDAF-12 agonism, primary luciferase screen. HEK293 GAL4-hgDAF12 UAS-luciferase reporter, agonist luminescence; normalized to butyrate control. activation, % at 6.8 µM. 370,000 compounds, 1.8% hits. AID 687014;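 active = activation above a cutoff set at the mean of all screened compounds plus 3 SD, cut at about 10% in these data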;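 also: 0% = DMSO wells and 100% = sodium butyrate wells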
# ssDAF-12 act – activators of S. stercoralis DAF-12 nuclear receptor | HEK293 ssDAF-12/GRIP1 lit1-tk-luc reporter, luminescence; % of 3 µM dafachronic acid response | activation, % at 6.8 µM | 370,000 compounds, 1% hits;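 active = activation above the mean over all tested compounds plus 3 SD, cut at about 0.9% in these data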;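 also: 0% = DMSO-only wells and 100% = 3 µM delta7-dafachronic acid wells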
# GAA850 FXN act – activators of GAA850 frataxin (FXN) promoter; HEK293 lucGAA850 FXN promoter luciferase reporter, 24 h; percent of 10 µM SAHA response; activation, % at 6 µM; 360,000 compounds, 0.56% hits; AID 540364;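 active = activation above the average of all compounds screened plus 3 SD, cutoff fixed separately per campaign, cut at about 7.5% in these data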;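 also: 0% = DMSO wells and 100% = 10 µM SAHA wells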
# hcDAF-12 act – activates DAF-12 receptor from parasite H. contortus. HEK293 hcDAF-12 lit1-tk-luc reporter, luminescence; 0% DMSO, 100% Δ7-dafachronic acid. activation, % at 6.8 µM. 370,000 compounds, 1.4% hits. AID 652067;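 active = activation above the mean of all tested compounds plus 3 SD, cut at about 5.5% in these data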;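 also: 100% = response to 3 µM Δ7-dafachronic acid high control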
# DAX1 inh-2 – DAX1 (NR0B1) inhibition, primary screen | HEK293T StAR-luciferase reporter, SF-1/DAX-1 repression relief | inhibition, % at 6.8 µM | 370,000 compounds, 1.1% hits;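 active = inhibition above the mean over all tested compounds plus 3 SD, cut at about 3.6% in these data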;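 also: 0% = DAX-1 cells with DMSO and 100% = cells lacking DAX-1 with DMSO; higher inhibition means more luminescence from relief of DAX-1 repression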
# Active calls of the source: *; . = no result given. Compounds with a hit are over-represented: about 4.5% of the library has one in this group of screens.
SMILES,DAX1 inh-1,hgDAF-12 ag,ssDAF-12 act,GAA850 FXN act,hcDAF-12 act,DAX1 inh-2
O=C(CC(O)CCc1ccccc1)c1ccc(O)cc1 (stereo unspecified),8.4*,1,-1,3,2,2
Cc1ccc2c(C)c(C(=O)N(C)C(C)c3ccon3)oc2c1C (stereo unspecified),2,6,0,7,1,4.2*
COc1ccc(-n2c(Cc3cccn3C)nnc2SCC(=O)Nc2ccccc2)cc1,1,-2,-1,1,-1,-1
CC1=CC(=O)C(C(C)C)=C/C1=N/OC(=O)c1cccc([N+](=O)[O-])c1,2,-4,0,0,3,0
O=C(NC1=NCCS1)c1ccc(OCC2CCCO2)cc1 (stereo unspecified),1,7,0,5,4,3
CC(=O)c1ccc(Nc2ccc(-c3ccccc3C)nn2)cc1,2,11*,0,6,1,2
CCN(Cc1cn(Cc2ccccc2)nn1)S(=O)(=O)c1ccccc1Br,.,-4,0,.,-3,-1
CC1CC(O)C(C)CN1 (stereo unspecified),5.4*,0,0,-1,-1,0
Cc1ccc(-c2nc(=S)c3c(n2Cc2ccco2)CCCC3)cc1,1,2,0,2,4,0
Cc1ncc(C)c2c([N+](=O)[O-])cccc12,2,-2,-2,0,-1,0
CC(=O)NC(=S)Nc1sc2c(c1C#N)CCCCC2,2,12*,0,-1,3,2
COC(=O)[C@]12C[C@H](CC(=O)NCc3ccc(C)o3)C(=O)N(CCC3=CCCCC3)C1=C[C@H](C1CCCC1)O[C@@H]2C,.,-1,-1,.,-3,-1
COc1ccc2[nH]c(=O)c(CNc3ccccc3)cc2c1,4.5*,10,0,6,4,2
CCOC(=O)C1=NOC(C(=O)Nc2nccs2)(C(=O)C2CC2)C1 (stereo unspecified),.,-1,0,.,3,1
COc1cccc(OC)c1C(=O)NNC(=O)c1cccc(COc2ccc3c(c2)CCC3)c1,-4,12*,-1,2,2,2
COc1ccc(-c2cc3ccccc3[nH]2)cc1,3,9,0,5,5.6*,2
CCOc1ccc(NC(=S)NCc2nc3ccccc3[nH]2)cc1,-1,1,-1,2,1,-1
c1ccc2c(c1)Cc1cc3ccccc3nc1-2,3,15*,1.2*,6,17*,2
CN(C)c1ccc(CN(C(=O)c2cc3ccccc3oc2=O)C2CCS(=O)(=O)C2)cc1 (stereo unspecified),1,7,0,4,2,5.2*
O=C(Nc1cccnc1)c1noc2c1CCCC2,0,6,-1,4,2,2
CC1(C)Cc2nc3sc(C(=O)NCCO)c(N)c3cc2CO1,2,5,-1,2,1,0
COc1ccc(C(=O)c2ccccc2)cc1,2,0,16*,4,2,1
O=C1/C(=C/c2ccco2)CCc2ccccc21,1,9,-1,3,6.2*,1
COc1cc(C)c(S(=O)(=O)Nc2ccccc2F)cc1C,2,-2,-1,0,-1,0
Cc1cc(C)c(NC(=O)C2CCCN2CCC(C)C)c(C)c1 (stereo unspecified),4.8*,0,-1,0,-1,0
SMILES,DAX1 inh-1,hgDAF-12 ag,ssDAF-12 act,GAA850 FXN act,hcDAF-12 act,DAX1 inh-2
COc1ccccc1/C=N/NC(=O)c1ccc2c(c1)OCO2,4.3*,4,-1,3,0,0
CCN(CC(=O)Nc1ccccc1SC)Cc1nc2ccccc2c(=O)[nH]1,5.0*,1,-1,1,-2,0
Cn1c(=O)c2c(ncn2CC(=O)OCC(=O)Nc2cc(Cl)ccc2C#N)n(C)c1=O,1,0,1,0,6.0*,0
Cc1cccc(NC(=O)c2ccccn2)c1C,2,7,-1,2,-2,2
CCCCCn1nnnc1C1(C)CCSCC(=O)N1Cc1ccco1 (stereo unspecified),.,1,0,.,-2,0
CCc1ccccc1OCC(=O)OCC(=O)Nc1cc(C)on1,0,3,-1,1,-1,3.8*
